Tb PFK block: inhibitors of T. brucei phosphofructokinase; T. brucei PFK, ADP-Glo luminescence; Potency, µM (series often up to 57.5 µM), actives largely listed as inhibitors; actives 0.17% (n = 330,000); further: nearly all actives have a fitted effect of over 60% in size
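Compounds were pin-transferred as a titration series up to 57 uM into substrate buffer (0.5 mM F6P, 0.1 mM ATP, pH 8.0), then 1.25 nM PFK was added and reactions ran 45 min before ADP-Glo detection.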
VDR inhibitor: vitamin D3 receptor (human) inhibition; AID 504847; Potency, µM, most hits filed as inhibitors; VDR-SRC2-3 peptide fluorescence polarization, 2 h; P11473; actives 0.93% (n = 400,000)
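FP read-out; VDR + SRC2-3 coactivator peptide; 23 nl compound by pintool; 2 h RT incubation; reagents held at 4 deg C, protected from light.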
BRCA1 expr act: BRCA1 expression activation; MCF7-BRCA1-FFLuc reporter, luminescence, 48 h; response scale: scaled: vehicle 0%, 10 µM genistein 100%; Potency, µM (top dose mostly 46.1 µM), actives largely listed as activators; actives 1.1% (n = 380,000); further: nearly all actives have a fitted effect of over 80% in size
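Compounds are tested at multiple concentrations on MCF7 BRCA1-luciferase reporter cells seeded at 2000 per well; after 48 h, a single luminescence end-point is taken and curves fitted to the normalized data.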
PLK1 PBD block: PLK1 (human) polo-box domain binding inhibition | actives 2.8% (n = 360,000) | Potency, µM, most hits filed as inhibitors | Plk1 PBD binding of FITC phosphopeptide, fluorescence polarization | AID 720504; further: series mostly up to about 57 µM; nearly all actives have a fitted effect of over 65% in size
Target sequence (P53350 whole entry, looked up, the tested form may be a part): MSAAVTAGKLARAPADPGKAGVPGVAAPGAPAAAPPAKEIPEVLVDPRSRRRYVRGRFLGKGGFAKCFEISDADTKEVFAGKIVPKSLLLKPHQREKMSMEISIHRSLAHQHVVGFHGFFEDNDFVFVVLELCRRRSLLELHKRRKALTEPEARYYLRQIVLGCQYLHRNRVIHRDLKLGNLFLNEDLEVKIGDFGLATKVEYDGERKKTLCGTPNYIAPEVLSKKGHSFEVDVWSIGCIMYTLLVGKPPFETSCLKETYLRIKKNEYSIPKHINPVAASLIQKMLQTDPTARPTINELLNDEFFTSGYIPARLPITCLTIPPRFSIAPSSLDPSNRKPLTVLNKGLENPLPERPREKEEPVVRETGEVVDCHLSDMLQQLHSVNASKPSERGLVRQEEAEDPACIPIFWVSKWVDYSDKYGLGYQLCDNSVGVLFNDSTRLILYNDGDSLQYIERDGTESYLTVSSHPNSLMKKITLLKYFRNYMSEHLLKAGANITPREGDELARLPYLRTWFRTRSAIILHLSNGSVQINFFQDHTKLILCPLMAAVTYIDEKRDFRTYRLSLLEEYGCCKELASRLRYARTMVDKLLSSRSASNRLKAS
Numbers stand for hits; 0 = inactive; ? = inconclusive; - = not tested or not shown. This is a sample that favours compounds with a hit; in the whole collection about 3.9% have one here. The call rests on the fitted dose curve; in most records, active means well fitted curve in the direction sought with a large enough effect; inconclusive means small, poorly fitted or top-dose-only effect, or another doubt; inactive means no such curve, though single readings can be large; an effect the other way counts as inactive or inconclusive.

SMILES | Tb PFK block | VDR inhibitor | BRCA1 expr act | PLK1 PBD block
Cc1ccc(/C=C2\SC(=S)N(C3CCS(=O)(=O)C3)C2=O)o1 (centres undefined) | 0 | 0 | 0 | 18.9µM
CCc1ccc(NC(=O)c2nc(S(=O)(=O)Cc3ccccc3)ncc2Cl)cc1 | 0 | - | - | -
FC(F)(F)c1nnc2n1N=C(c1ccccc1)CS2 | 0 | 0 | 0 | 0
O=c1c(CO)cc(CO)cc(CO)c1O | 0 | 0 | 0 | 0
O=C(Nc1cccc(C(F)(F)F)c1)c1ccc2sc([C@@H]3O[C@H](CO)[C@H](O)[C@H](O)[C@H]3O)nc2c1 | - | - | 0 | 0
Oc1cccc(/C=N/N2CCCCC2)c1O | 0 | 0 | 0 | 0
N#CCC(=O)N/N=C\c1ccc(OC/C=C/c2ccccc2)cc1 | 0 | 0 | 5.01µM | 0
CC(=O)c1sc2nsc(SCCN3CCCC3)c2c1N | 0 | 0 | 0 | 7.52µM
COc1ccc(Sc2ccc(/C=C3\C(=O)NN(c4ccccc4)C3=O)o2)cc1 | 0 | ? | 0 | 6µM
CN(C)S(=O)(=O)c1ccc(C(=O)NC2CC(=O)N(c3ccc4c(c3)OCCO4)C2)cc1 (centres undefined) | - | 0 | 0 | -
O=C(NCCN1C(=O)S/C(=C/c2cccnc2)C1=O)c1cccs1 | 0 | 0 | 0 | 0
Cc1ccc(-c2nc3ccccc3[nH]2)cn1 | 0 | 0 | 7.9µM | 0
CCOc1ccc(NC(=O)NCc2cccn2C)cc1 | 0 | 0 | ? | 0
O=C(/C=C/c1ccc2c(c1)OCO2)c1cccnc1 | 0 | ? | 0 | 0
O=C(O)Cn1cc(C(=S)N2CCCCC2)c2ccccc21 | 0 | 0 | 0 | 15µM
CC(=O)N1N=C(c2ccc(C)o2)CC1c1ccc(Br)cc1 (centres undefined) | 0 | 0 | 10µM | 0
Cc1ccc(S(=O)(=O)Nc2ccccc2-c2ccccc2)cc1 | 0 | 0 | 0 | 0
CC(=O)Nc1ccc(C(=O)OCCc2ccccc2)cc1 | 0 | 0 | 5.01µM | 0
Cc1cc(Br)c2c(c1)/C(=C/C(=O)c1cccs1)C(=O)N2 | 0 | ? | 0 | 0
CNc1nnc(Sc2ncccc2[N+](=O)[O-])s1 | 0 | 0 | 0 | 15µM
O=C(O)CCCN1C(=O)/C(=C/c2ccncc2)SC1=S | 0 | 0 | 0 | 0
COc1ccccc1-c1nnc(SCC(=O)O)n1-c1ccc(C)cc1 | 0 | 0 | 0 | 0
Cn1ccc(C(=O)Nc2ccc(Br)cc2Br)n1 | 0 | 0 | 2.2µM | 0
C/C=C/Cn1c(SC)nc2c1c(=O)[nH]c(=O)n2C | 0 | 0 | 0 | 27µM
COc1ccc(Nc2nc(C)c(C(C)=O)s2)cc1 | - | - | 12.6µM | 0
SMILES | Tb PFK block | VDR inhibitor | BRCA1 expr act | PLK1 PBD block
CCOc1ccc2c(c1)sc(=NC(=O)C1CC1)n2C | - | 0 | 2.82µM | 0
COc1ccc(CNC(=O)C(=O)NCC(c2cccs2)S(=O)(=O)c2cccs2)cc1 (centres undefined) | - | 0 | - | -
Clc1ccc(CNc2ncnc3nc[nH]c23)cc1 | - | 0 | 0 | -
Cc1ccc(C)c(NC(=O)c2cc(S(=O)(=O)N3CCN(c4cccc(Cl)c4)CC3)ccc2F)c1 | - | 0 | - | -
Cc1ccc(C)c2c1NC(C(=O)O)C1CC=CC21 (centres undefined) | - | 0 | 0 | -
Cc1nc2ccc(NC(=O)c3ccccc3)cc2s1 | 0 | 0 | 3.5µM | 21µM
Cc1ccc(C)c(NC(=O)Cn2cc(C(=O)c3cccs3)c3ccccc32)c1 | - | 0 | - | -
CCC(C)NC(=O)C1CCC(CNS(=O)(=O)c2ccc3c(c2)N(C(C)=O)CCO3)CC1 (centres undefined) | 0 | 0 | 0 | 27µM
COc1ccc(-c2cn(CCC(=O)O)c(-c3ccncc3)n2)cc1 | 0 | 0 | 0 | 0
Nn1c(SCC(=O)Nc2ccc3c(c2)OCCO3)nnc(CCC(=O)O)c1=O | 0 | ? | 0 | 3.36µM
Cc1ccc(-n2c(N)c(C(=O)N3CCOCC3)sc2=S)cc1 | 0 | 89µM | 0 | 15µM
Cc1csc(NC(=O)CN2C(=O)c3ccccc3S2(=O)=O)n1 | 0 | 0 | 0 | 0
COc1ccc(S(=O)(=O)NCCc2cn3nc(C)c(C)nc3n2)cc1 | 0 | 0 | 0 | 0
Cc1ccc(Nc2nc3nonc3[nH]c2=O)cc1 | 0 | 0 | 11µM | 0
COCC(=O)n1nc(-c2ccccc2)nc1NCc1cccs1 | 0 | 0 | 10µM | 0
Cc1cc(C(=O)N2CCCC(N3CCN(c4ccc(F)cc4)CC3)C2)c(C)o1 (centres undefined) | 0 | ? | 0 | 27µM
Cc1ccc(S(=O)(=O)NC(C)C(=O)Nc2cccc([N+](=O)[O-])c2)cc1 (centres undefined) | 0 | 0 | 0 | 0
Cc1ccc(Cc2nc3ccccc3nc2SCC(=O)NCCc2ccccc2)cc1 | - | 0 | 0 | -
CCOC(=O)[C@]12Cc3c(cc(OC)c(OC)c3OC)[C@H]1N(Cc1ccccc1)C(=O)c1cc(OC)ccc12 | - | - | 0 | 7.5µM
CCOc1ccc(CC(=O)NC2CC(=O)N(c3ccc4c(c3)OCCO4)C2)cc1 (centres undefined) | - | 0 | - | -
Cc1ccc(S(=O)(=O)CCC(=O)c2ccc(F)cc2)cc1 | 0 | ? | 0 | 10.6µM
O=C(O)c1ccc(Cl)c(S(=O)(=O)N(Cc2ccccc2)c2ccc(Cl)cc2)c1 | 0 | 0 | 0 | 30µM
O=C1C(=Cc2cn(-c3ccccc3)nc2-c2ccc(OCc3ccccc3)cc2)SC(=S)N1CCS(=O)(=O)O | - | - | 0 | ?
CCCCN(CCCC)CC(O)c1cc(Cl)cc2c1-c1ccc(Cl)cc1C2=Cc1ccc(Cl)cc1 (centres undefined) | - | - | 0 | -
O=C(Nc1nc(-c2ccccc2)c(-c2ccccc2)o1)c1ccc(F)cc1 | 0 | 0 | 0 | 3µM
SMILES | Tb PFK block | VDR inhibitor | BRCA1 expr act | PLK1 PBD block
O=C(Nc1ccc(N2CCOCC2)c(C(=O)O)c1)c1ccco1 | 0 | - | - | -
S=c1[nH]nc(Nc2ccccc2Cl)s1 | ? | 0 | 0 | 18.9µM
O=C(O)c1ccc(NC2=C/C(=N/S(=O)(=O)c3ccccc3)c3ccccc3C2=O)cc1 | 0 | ? | 0 | 11µM
CCOc1ccccc1-c1nc(-c2ccc(C)nc2OC)no1 | 0 | 0 | 7.08µM | 0
C=CCOc1ccc(/C=C2\SC(=S)N(C(C(=O)O)c3ccccc3)C2=O)cc1 (centres undefined) | 0 | 79µM | 0 | 30µM
O=C(COc1ccccc1C(=O)Nc1cccc([N+](=O)[O-])c1)Nc1ccc(Br)cc1 | - | - | 0 | -
CC(C)CSc1n[nH]c(=S)s1 | 0 | 0 | 0 | 7.52µM
O=C(Cc1c[nH]c2ccccc12)N1CCN(S(=O)(=O)c2cccc(Cl)c2Cl)CC1 | 0 | 0 | 0 | 0
Cc1cccc(C(=O)n2nc(-c3cccnc3)nc2NCc2ccc(F)cc2)c1 | - | 0 | - | -
COC(=O)NC(=S)Nc1ccc(Oc2ccc(Cl)cc2Cl)c(Cl)c1 | 0 | 0 | 0 | 3µM
Cc1cccc(-c2cc3nc(C)cc(C)n3n2)c1 | 0 | 0 | 1.6µM | 21µM
CCOc1cnc(-c2ccc(Cl)cc2)o1 | 0 | 0 | 0 | 0
Cc1ccc(-c2cn(-c3ccccc3)c(=S)[nH]2)cc1C | 0 | 0 | ? | 30µM
COc1ccc(CNC(=O)Cn2cccc2C(=O)c2ccccc2)cc1 | 0 | 0 | 11µM | 0
C=C(C)C1CC=C(C)/C(=N/NC(=O)c2cccs2)C1 (centres undefined) | 0 | 0 | 10µM | ?
O=C1CC(c2ccc3c(c2)OCCO3)Oc2ccccc21 (centres undefined) | 0 | 0 | 11µM | 8.4µM
Cc1ccc(S(=O)(=O)CCC(=O)Nc2ccc3nc(C)sc3c2)cc1 | 0 | 0 | 0 | 0

Compound activity (PubChem)
